Assay outcomes (PubChem)
Most compounds without a hit are left out; they make up all but 9.9% or so of the library.
Tau fluor counter = counter-screen for tau fibril formation inhibitors; tau K18 P301L Alexa594 fluorescence, heparin fibrillization; Potency, µM (doses to about 57.7 µM), without a hit: at the top dose activity change, negative = decrease; hit rate 0.93% among 280,000; active = well fitted curve in the direction sought with a large enough effect; inconclusive = small, poorly fitted or top-dose-only effect, or another doubt; inactive = no such curve, though single readings can be large; an effect the other way counts as inactive or inconclusive; also: nearly all actives have a fitted effect of over 55% in size
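Human K18 P301L tau (15 uM unlabeled plus 0.24 uM Alexa 594-labeled, final) in 100 mM sodium acetate pH 7 was mixed with compound and 20 uM heparin and incubated 6 hr at 37 C.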
Tau FP inhib = inhibitors of human tau fibril formation; P10636; K18 P301L tau heparin fibrillization, Alexa594 FP, 6 h; Potency, µM (doses to about 57.7 µM), for the others: top-dose activity, negative = inhibition, hits mostly inhibitors; hit rate 0.39% among 280,000; active = well fitted curve in the direction sought with a large enough effect; inconclusive = small, poorly fitted or top-dose-only effect, or another doubt; inactive = no such curve, though single readings can be large; an effect the other way counts as inactive or inconclusive; also: nearly all actives have a fitted effect of over 55% in size
Target sequence (P10636 561-689 P618L limits assumed): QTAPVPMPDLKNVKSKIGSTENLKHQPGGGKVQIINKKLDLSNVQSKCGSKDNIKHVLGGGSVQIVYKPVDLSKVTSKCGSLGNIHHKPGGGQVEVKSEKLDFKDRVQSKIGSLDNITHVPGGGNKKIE
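Steps: dispense K18 P301L tau (15 uM plus 0.24 uM Alexa 594 tracer, final) in pH 7 sodium acetate; add compound; add heparin (20 uM final); incubate 6 hr, 37 C; add ThT (30 uM final); after 1 hr ambient, read FP.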
ALDH1A1 inh = blocks purified human ALDH1A1 activity. P00352. Purified ALDH1A1, NADH fluorescence, propionaldehyde substrate. Potency, µM (titrated, usually from 75.3 µM), without a hit: top-dose activity, negative = inhibition, most hits filed as inhibitors. hit rate 7.3% among 220,000;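 also: plate controls were no enzyme wells and a reference inhibitor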
HPGD block = HPGD (human) dehydrogenase inhibition; P15428; purified HPGD, NADH fluorescence kinetic, PGE2 substrate; Potency, µM, without a hit: at the top dose activity change, negative = inhibition, most hits filed as inhibitors; hit rate 4.3% among 150,000
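NADH formation kinetics: reaction with 30 uM PGE2 and 1 mM NAD+ (final), 20 nM enzyme, Tris-HCl pH 8 with Tween 20, after 15 min compound preincubation at room temperature. Fluorescence change, last versus first of five reads.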
JMJD2E inh = JMJD2E (human) inhibition; AID 2147; hit rate 1.6% among 230,000; JMJD2E catalytic domain, FDH-coupled NADH fluorescence (FDH is formaldehyde dehydrogenase); Potency, µM (titrated, usually from 57.1 µM), for inactives: at the highest dose activity change, negative = inhibition, usual class: inhibitors; B2RXH2;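 also: 0% = wells with enzyme and -100% = buffer wells without enzyme; nearly all actives have a fitted effect of over 50% in size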
Target sequence (B2RXH2 1-337 limits assumed): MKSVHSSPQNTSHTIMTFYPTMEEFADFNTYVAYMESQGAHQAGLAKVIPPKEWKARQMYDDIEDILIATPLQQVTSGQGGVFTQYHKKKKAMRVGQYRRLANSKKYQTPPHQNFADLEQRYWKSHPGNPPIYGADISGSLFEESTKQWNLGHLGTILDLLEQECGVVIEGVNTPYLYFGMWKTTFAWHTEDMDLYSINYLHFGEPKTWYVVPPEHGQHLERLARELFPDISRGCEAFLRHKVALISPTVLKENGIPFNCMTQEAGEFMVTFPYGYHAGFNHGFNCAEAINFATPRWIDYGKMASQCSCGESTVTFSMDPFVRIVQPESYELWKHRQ
Tau ThT inhib = blocks human tau fibril formation measured by thioflavin T | hit rate 2.1% among 270,000 | P10636 | Potency, µM (highest dose often 57.4 µM), for the others: top-dose activity, negative = inhibition, actives largely listed as inhibitors | recombinant tau K18 P301L (four-repeat tau fragment), heparin-induced fibrillization, ThT fluorescence | AID 1460; active = well fitted curve in the direction sought with a large enough effect; inconclusive = small, poorly fitted or top-dose-only effect, or another doubt; inactive = no such curve, though single readings can be large; an effect the other way counts as inactive or inconclusive; also: nearly all actives have a fitted effect of over 55% in size
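Tau K18 P301L fragment (15 uM unlabeled plus 0.24 uM Alexa 594-labeled) in 100 mM sodium acetate pH 7 with compound, fibrillization induced by 20 uM heparin for 6 hr at 37 C. Thioflavin T (30 uM) added, fluorescence read after 1 hr (ex 450, em 510 nm).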
* marks the source's active call; other numbers are inactive results; u = inconclusive; x = not tested or not shown; [ ] = remark or other dose. Unless noted, calls follow the shape of the dose curve; as a rule, active = well fitted inhibition curve with a large enough effect (not every such curve was filed as active); inconclusive = small, poorly fitted or top-dose-only effect, or another doubt; inactive = no such curve, though single readings can be large or run the other way. Unless noted, % is scaled to controls: 0 for no effect and ±100 for the full control effect; potency is read from the fitted curve at half-maximal effect.

SMILES	Tau fluor counter	Tau FP inhib	ALDH1A1 inh	HPGD block	JMJD2E inh	Tau ThT inhib
COc1ccccc1-n1nc(-c2ccccc2)c2cnc3cc(C(F)(F)F)ccc3c21	-7%	-16%	x	x	x	-4%
Cc1cc(C)c(C#N)c(SCc2ccccc2)n1	-16%	-8%	u	-15%	-3%	-11%
Cc1cc(NS(=O)(=O)c2ccc(CC(C)C)cc2)no1	-5%	3%	6%	4%	6%	-5%
Cc1nc2nc(-c3ccccc3)cn2nc1C	-7%	-1%	u	u	u	u
COc1ccc(C(=O)N2CCN(Cc3cn[nH]c3-c3ccc(OC)cc3F)CC2)cc1	-4%	-7%	1µM*	x	1%	-6%
COC(=O)C1=C(C)NC(=O)NC1c1ccc(-c2ccc(Cl)cc2)o1 (stereo not given)	-7%	-10%	11µM*	x	0%	-6%
Brc1ccc(CSc2nnc3ccccn23)cc1	6%	3%	-5%	x	u	5%
O=C(NC1CCN(Cc2ccccc2)CC1)c1ccc(-n2c(=O)c(=O)[nH]c3ccccc32)cc1	x	x	4%	0%	x	x
COc1ccc(CNC(=O)c2c(O)c3cccc4c3n(c2=O)CCC4)cc1	u	-22%	-17%	-24%	0.79µM*	-13%
CCn1c(SCc2nc3sc(C(=O)O)c(C)c3c(=O)[nH]2)nnc1-c1ccc(Cl)cc1	-2%	0%	14µM*	x	-23%	-16%
Cc1ccc(S(=O)(=O)N(C)CC(=O)OCc2nnc(-c3ccccc3)o2)cc1	-3%	11%	u	25µM*	-1%	-3%
O=S(=O)(Nc1cc(Sc2ncn[nH]2)c(O)c2ccccc12)c1ccccc1	u	25µM*	14µM*	x	13µM*	11µM*
CCCOc1ccc(N2C(=O)CC(N3CCCC(C(=O)N4CCCC4)C3)C2=O)cc1 (stereo not given)	6%	0%	18µM*	-12%	-2%	-5%
O=C(NC(=S)Nc1nc(-c2cccc([N+](=O)[O-])c2)cs1)c1cc(Cl)ccc1Cl	u	-9%	28µM*	x	u	-19%
Cc1ccc(NC(=O)C(=O)C2C(=O)Nc3ccccc32)cc1 (stereo not given)	-9%	-3%	-6%	x	u	u
Cc1cc(C)nc(N2CCCC(C(=O)NC(C)C)C2)n1 (stereo not given)	-3%	-2%	-6%	x	u	-5%
O=C1OCCC1S(=O)(=O)c1ccc2ccccc2c1 (stereo not given)	5%	-2%	-3%	x	9%	3%
Cc1oc2cc([N+](=O)[O-])c(O)c([N+](=O)[O-])c2c1C(=O)c1ccc(Cl)cc1	-24%	1%	-3%	x	-29%	18µM*
Fc1ccc(NC(=S)Nc2cccnc2)cc1	-4%	-3%	-4%	x	u	-4%
CCc1ccc(C2NC(=S)NC3=C2C(=O)CC(C)(C)C3)cc1 (stereo not given)	-5%	1%	2.5µM*	-10%	u	-12%
Nc1ncnc(N2CCOCC2)c1N	1%	-5%	-1%	-3%	u	-5%
COc1ccc(CNC(=O)c2ccc3c(c2)nc2n3CCCCC2)c(OC)c1	6%	0%	x	x	x	-12%
CCCOc1ccc(CSc2nc3ccccc3[nH]2)cc1	-27%	-15%	9%	-20%	-3%	u
C[C@](O)(C(=O)Nc1ccc(S(=O)(=O)c2ccccc2)cc1)C(F)(F)F	-12%	-1%	3%	-12%	3%	-7%
Cc1ccc2c(c1)C(=O)OC(C(=O)Nc1ccccc1C(=O)O)C2 (stereo not given)	-6%	-4%	x	x	x	u
SMILES	Tau fluor counter	Tau FP inhib	ALDH1A1 inh	HPGD block	JMJD2E inh	Tau ThT inhib
O=[N+]([O-])c1ccc(Nc2nc(N/N=C\c3ccc4c(c3)OCO4)nc(N3CCCCC3)n2)cc1	u	8%	u	-19%	-3%	32µM*
CCOc1ccc(-c2csc(N)c2C(=O)OC)cc1	u	2%	22µM*	14µM*	-17%	u
COc1ccc2nc(SCC(=O)Nc3cc(C)on3)[nH]c2c1	-15%	2%	-5%	-11%	1%	u
COC(=O)[C@H](CC(C)C)NC(=O)NC1CCCCC1C (stereo not given in full)	-10%	-4%	5%	3%	-9%	-5%
COc1ccc(C2=NN(CC(=O)NCCCN(C)c3ccccc3)C(=O)CC2)cc1	-15%	11%	x	x	x	-15%
COCCCN(CCCN)Cc1ccco1	6%	5%	8%	-10%	-11%	-9%
N[C@@](CC(=O)O)(Cc1ccccc1)C(=O)O	x	x	-6%[13.5 µM]	-3%	x	x
CCOC(=O)c1sc(=S)n(CC)c1N	-10%	1%	5%	-16%	0%	-6%
CC(C)CC1(C(=O)NCc2cc(F)cc(C(F)(F)F)c2)C=CCN1C(=O)c1ccccc1 (stereo not given)	-15%	0%	4%	-10%	-1%	-8%
CCN(CC)C(=O)CSc1nc2c(sc(=S)n2Cc2ccco2)c(=O)n1-c1ccccc1	-13%	1%	6.3µM*	-9%	10%	u
Fc1cccc(CN2CCN(c3ncccn3)CC2)c1	-12%	-3%	13µM*	-14%	5%	-1%
CCC(CC)=NNc1cccc([N+](=O)[O-])c1	-2%	6%	28µM*	u	1%	6%
COc1ccc(N2CCN(CC(=O)Nc3cc(C)on3)CC2)cc1	-1%	3%	u	x	25µM*	-11%
Cc1ccnc(N=Cc2nc(-c3ccccc3Br)oc2O)c1	-14%	-2%	4µM*	x	u	u
CC(C)C(=O)Nc1ccnc(-c2cccnc2)n1	1%	4%	6%	-16%	5%	-1%
CN1CCc2c(sc(/N=C/c3cc(Cl)ccc3O)c2C#N)C1	-28%	0%	x	x	u	u
COc1ccc(OC)c(N(CC(=O)Nc2cccnc2)S(=O)(=O)c2ccc(C)cc2)c1	-8%	2%	-7%	7.1µM*	1%	-8%
COc1ccc(-c2cc(C(F)(F)F)c(C#N)c(SCC(=O)Nc3ccc(C)cc3)n2)cc1	6%	10%	0%	u	u	12%
CN(C)c1ccc(C(C(=O)NC(C)(C)C)N(C(=O)c2csnn2)C2CC2)cc1 (stereo not given)	1%	1%	5.6µM*	u	-21%	-2%
O=C(c1cc2cc(Br)cc(Br)c2oc1=O)N1CCCC1	-1%	-1%	u	28µM*	5%	-4%
CC(=O)c1c(C)[nH]c(C(=O)N(C)C(c2ccccc2)c2ccccc2)c1C	2%	6%	18µM*	x	-22%	-3%
CC/C(=N/Nc1ccc(Cl)cc1)c1cnnc(SC)n1	0%	2%	10µM*	-11%	-3%	4%
